Hits are enriched below; roughly 2.2% of the tested compounds scored in any of these assays.
HepG2 viability: qHTS for Inhibitors of TGF-b: Cytotox Counterscreen. hit rate 0.76% among 410,000. Potency, µM (series often up to 46.1 µM), without a hit: at the highest dose activity change, negative = cytotoxicity, hits mostly cytotoxic. HepG2 CAGA-GFP viability, ATP luminescence, 18 h; further: potency means the concentration at half of the fitted maximal effect
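HepG2 CAGA-GFP cells (1000/well, DMEM with 1% FBS) received compound, then TGF-beta at 500 pg/mL final, and were incubated 18 hours at 37 degrees C. Viability was read by CellTiter-Glo luminescence. Media-only wells were set as complete cell-killing and DMSO as no toxicity.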
S2 tox: Viability Counterscreen for Primary qHTS for Inhibitors of ATXN expression | Potency, µM (series often up to 56.7 µM), most hits filed as cytotoxic | S2 cells (HEK-293 line with an ATXN2-luciferase reporter) viability, CellTiter-Fluor protease fluorescence, 24 h | hit rate 0.49% among 400,000; further: potency means the concentration at half of the fitted maximal effect; nearly all actives have a fitted effect of over 40% in size
LDHA block: qHTS assay for inhibitors of human lactate dehydrogenase; L-lactate dehydrogenase A chain (Homo sapiens), P00338; hit rate 0.15% among 480,000; activity change, % (values are at about 110 or 230 µM); purified LDHA, NADH/diaphorase-resazurin fluorescence; stronger effect = lower value; in the data active means activity change below about -30%; inconclusive means mostly about -25% to -30%;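 further: plate controls were DMSO wells for no effect and wells without enzyme for full effect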
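Enzyme activity of human lactate dehydrogenase 5 (2 nM; 0.06 mM NADH, 0.2 mM pyruvate, 5 min, RT) is measured via a resazurin/diaphorase fluorescence readout of residual NADH.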
mIDH1 inhibitor: qHTS for Inhibitors of mutant isocitrate dehydrogenase 1 (IDH1): qHTS; Potency, µM (top dose mostly 76.6 µM), for the others: at the highest dose activity change, negative = inhibition, actives largely listed as inhibitors; Isocitrate dehydrogenase [NADP] cytoplasmic (Homo sapiens), O75874; IDH1-R132H enzyme, NADPH consumption, diaphorase/resazurin fluorescence; hit rate 0.093% among 390,000; further: potency means the concentration at half of the fitted maximal effect; on the % scale 0 is the no-effect control and ±100 the full control effect; nearly all actives have a fitted effect of over 65% in size
Target sequence (O75874 whole entry R132H, stated change not applied): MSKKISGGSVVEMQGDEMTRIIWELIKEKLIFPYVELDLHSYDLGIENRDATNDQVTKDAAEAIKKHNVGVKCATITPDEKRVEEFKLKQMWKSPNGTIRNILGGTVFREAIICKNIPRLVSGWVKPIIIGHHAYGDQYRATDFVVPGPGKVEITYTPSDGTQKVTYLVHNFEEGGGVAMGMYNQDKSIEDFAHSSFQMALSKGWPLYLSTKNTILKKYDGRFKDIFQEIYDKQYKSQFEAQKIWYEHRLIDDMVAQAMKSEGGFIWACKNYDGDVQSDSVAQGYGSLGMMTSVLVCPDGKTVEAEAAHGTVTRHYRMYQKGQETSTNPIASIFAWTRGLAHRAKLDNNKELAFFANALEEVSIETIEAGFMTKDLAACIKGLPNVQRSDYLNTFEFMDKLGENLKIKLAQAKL
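IDH1-R132H (0.5 ug/mL dispensed) in pH 7.5 Tris buffer was preincubated 30 min with compound, then given a substrate mix of 0.016 mM NADPH and 2 mM alpha-KG for 80 min at room temperature; remaining NADPH was read by diaphorase/resazurin fluorescence.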
TGFb inhibitor: qHTS for Inhibitors of TGF-b | AID 588855, 2011 | hit rate 1.2% among 410,000 | HepG2 CAGA-GFP TGF-b/SMAD3 reporter, GFP fluorescence, 18 h; TGF-beta stimulated, 500 pg/mL final | Potency, µM (highest dose often 46.1 µM), inactives show top-dose activity, negative = inhibition, actives largely listed as inhibitors; further: potency means the concentration at half of the fitted maximal effect; on the % scale 0 is the no-effect control and ±100 the full control effect; nearly all actives have a fitted effect of over 65% in size
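HEPG2 CAGA-GFP reporter cells (1000/well, DMEM with 1% FBS) received compounds, then recombinant TGF-beta at 500 pg/mL final for 18 hours at 37 degrees C. Per-cell GFP summed per well was normalised to unstimulated and stimulated DMSO controls before curve fitting.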
ATXN2 expr inh: Primary qHTS for Inhibitors of ATXN expression. HEK-293 ATXN2-luciferase reporter, luminescence, 24 h. Potency, µM (highest dose often 57 µM), for the others: at the highest dose activity change, negative = inhibition, most hits filed as inhibitors. hit rate 0.72% among 360,000. AID 1745845, 2022; further: potency means the concentration at half of the fitted maximal effect; on the % scale 0 is the no-effect control and ±100 the full control effect; nearly all actives have a fitted effect of over 55% in size
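qHTS (up to 57 uM final) was run with 24 h compound exposure of reporter cells at 37 °C. Each well was multiplexed: SteadyGlo luminescence measured ATXN2-luciferase expression after a fluorogenic Gly-Phe-AFC viability readout (25 uM final).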
* hit, by the source's call; i = inactive; ? = inconclusive; / = no result shown; ! = not active in a repeat; [ ] = dose if it differs, or a comment. Unless noted, the call rests on the fitted dose curve; in most records, active means well fitted curve in the direction sought with a large enough effect; inconclusive means small, poorly fitted or top-dose-only effect, or another doubt; inactive means no such curve, though single readings can be large; an effect the other way counts as inactive or inconclusive.

SMILES | HepG2 viability | S2 tox | LDHA block | mIDH1 inhibitor | TGFb inhibitor | ATXN2 expr inh
C/C(CCc1ccc2c(c1)OCO2)=N\NC(=S)NC(C)C | -71% | 7.1µM* | 5 | 5% | ? | 7.9µM*
COc1ccc(-c2nnc(OC)c3ccccc23)cc1 | -8% | i | 0 | -2% | 1% | /
Cc1ccc(CNC(=O)c2cnc(N3CCCCC3)c3ccccc23)cc1 | 1% | / | 3 | -1% | 11µM* | /
Cn1cc(CNC(=O)c2cc(COc3ccc4c(c3)CCCC4)on2)cn1 | -27% | ? | -6 | 1% | 0% | 1%
O=CNc1cc(-c2cccc(F)c2)cn2c(-c3ccc(F)cc3)cnc12 | -11% | i | 6 | / | ? | -30%
CCCn1c(SCC(=O)N2CCCCC2)nc2c1c(=O)n(C)c(=O)n2C | -9% | i | -11 | 2% | -7% | 9%
Cn1nnnc1Sc1ncnc2scc(-c3ccc[nH]3)c12 | -111% | ? | 0 | / | ? | 10µM*
CCOc1ccc(Br)cc1S(=O)(=O)Nc1cccc(S(=O)(=O)N(C)c2ccccc2)c1 | -31% | i | -1 | -5% | 11µM* | -7%
O=C(NCCc1nc2ccccc2[nH]1)c1ccc(Cl)c([N+](=O)[O-])c1 | -44% | i | 6 | 6% | -30% | 6%
CCOC(=O)c1c(NC(=O)/C=C/C(=O)O)sc(C)c1-c1ccc(C(C)(C)C)cc1 | 13µM* | ? | -3 | ? | ? | -13%[11.3 µM]
N#C/C(=C\C=C\c1ccccc1[N+](=O)[O-])C(=O)NCc1ccccc1 | -130% | ? | -4 | 15% | 13µM* | 28µM*
O=C(CCc1ccccc1)N(Cc1cccnc1)c1nc2c(F)cccc2s1 | -23% | / | -5 | -21% | ? | /
O=C(COC(=O)CCN1C(=O)C2CC=CCC2C1=O)NCCc1ccccc1 (centres undefined) | -10% | i | -6 | 8% | ? | 5%
CC(C)C[C@@H](CN1CCC[C@@H]1CN1C(=S)NC[C@@H]1Cc1ccc(O)cc1)N1C[C@H](Cc2ccc(O)cc2)N(CCc2ccccc2)C1=S | -65% | 28µM* | -11 | / | 13µM* | -23%
CN1CCC(CNc2ccc3ncc(-c4cccc(OC(F)(F)F)c4)n3n2)CC1 | / | / | / | / | / | 24µM*
ClC(Cl)(Cl)c1nc2ccccc2n2nncc12 | 20µM* | ? | -9 | -6% | 16µM* | 13µM*
Cc1ccc(-c2onc(C)c2C)cc1S(=O)(=O)NC1CCC(C)CC1 (centres undefined) | -36% | / | 0 | 9% | 10µM* | /
Cc1ccc(-n2nc(C(=O)N3CCN(c4ccccc4)CC3)c(=O)n(C)c2=O)cc1 | -2% | i | -1 | 17% | -25% | 14%
CCOC(=O)c1ccc(Nc2ncccc2[N+](=O)[O-])cc1 | -13% | i | -6 | 7% | 2% | -8%
Oc1ccc(NCc2ccc(OCc3ccccc3Cl)cc2)cc1 | 7.1µM* | / | 17 | 0% | 5µM* | ?
COc1cc(C#Cc2c(-c3cncn3C)n(C)c3ccc(-c4cnc(OC)nc4)cc23)cc(OC)c1 | -36% | i | 3 | ? | ? | 20µM*
CC1=NN2C(=N)/C(=C\c3cc(C)n(-c4ccc(C)cc4)c3C)C(=O)N=C2S1 | 1% | / | -2 | 3% | 3% | -1%
CCCN1CCN(CCCNC(=O)c2ccc3c(c2)sc2nc(-c4ccc(C)cc4)cn23)CC1 | -64% | / | 4 | 24% | ? | /
CCn1c(SCC(=O)Nc2ccc(C)c(C)c2)nnc1-c1nonc1NC(C)=O | -4% | i | -4 | 0% | -16% | -3%
O=C(NNc1nc2ccccc2o1)c1ccccc1 | -25% | i | -1 | -10% | 18% | 1.6µM*
SMILES | HepG2 viability | S2 tox | LDHA block | mIDH1 inhibitor | TGFb inhibitor | ATXN2 expr inh
COc1ccc2c(c1)Cc1sc(NC(=O)c3cccc(Br)c3)nc1-2 | -43% | / | 19 | 39% | 0% | /
O=C(NCc1nnnn1-c1ccc(F)c(F)c1)c1ccc2c(c1)OCO2 | 3% | i | -1 | 2% | 17% | 7%
CS(=O)(=O)c1ccc(S(=O)CC(=O)OCc2ccccc2)c([N+](=O)[O-])c1 (centres undefined) | 7.1µM* | / | 32 | -2% | 4.5µM* | ?
CCOC1=C2[C@H](c3ccccc3)N(S(=O)(=O)c3ccc(C)cc3)C(C(C)(C)C)[C@H]2C(C#N)(C#N)C(C#N)(C#N)C1 (some centres undefined) | 16µM* | 18µM* | -11 | / | 10µM* | 25µM*
Cc1ccnc(NS(=O)(=O)c2ccc(NC(=O)c3ccc([N+](=O)[O-])s3)cc2)n1 | 11µM* | i | -1 | 3% | ? | ?
CC(=O)c1c(C(C)=O)c(C)n(-c2ccc(C)c(NC(=O)c3ccccc3Cl)c2)c1C | -17% | i | -16 | 4% | ? | -2%
CCc1ccc(NC(=O)Cn2c(=O)n(-c3cc(C)cc(C)c3)c(=O)c3oc4ccccc4c32)cc1 | -18% | / | -2 | -14% | -15% | /
CC1=C(C)/C(=N\OS(=O)(=O)c2ccccc2)C=CC1=O | 14µM* | 11µM* | 27 | 7% | ? | 10µM*
O=C(CNC(=S)N(Cc1ccccc1)Cc1ccccc1F)NCc1ccccc1 | -21% | ? | 5 | 2% | ? | -29%
COC1=C(C)C(=O)C2=C(C1=O)C1C3CC4=C(C(=O)C(OC)=C(C)C4=O)C(CNC(=O)C(C)=O)N3C(C#N)C(C2)N1C (centres undefined) | 7.1µM* | 0.15µM* | 44 | 18% | 0.14µM* | ?
CCC(C)c1ccccc1N=Cc1ccc2c(c1)OCO2 (centres undefined) | -1% | i | 4 | 11% | 3% | 2%
COc1ccc(C(=O)O/N=C(\N)c2ccccn2)cc1 | -42% | i | -4 | 5% | 6% | 11µM*
Cc1ccccc1NC(=O)c1ccc2c(c1)N(C)CCS2 | -32% | i | 0 | 1% | -17% | 48%
Cc1c(C)c2c(C)nn(-c3ccccc3)c2[nH]c1=O | -2% | i | 0 | 6% | -8% | 10%
O=C(CN1C(=O)c2ccccc2S1(=O)=O)c1ccc(OC(F)F)cc1 | 6% | i | -5 | 3% | 11% | 2µM*
O=[N+]([O-])c1ccc(N=Nc2ccc(O)c3ccccc23)cc1 | 13µM* | ? | 29 | 14% | ? | ?
COc1cc(/C=C2\CC/C(=C\c3cc(OC)c(O)c(OC)c3)C2=O)cc(OC)c1O | -46% | / | 26 | -17% | ? | ?
COc1ccc(NC(=O)c2cc3c(=O)n(Cc4ccco4)ccc3nc2C)c(OC)c1 | -8% | / | 4 | -1% | -25% | /
O=C(c1c(F)cccc1F)N(Cc1ccccc1)Cc1ccccc1 | -9% | i | 1 | 6% | -19% | -4%
C[C@@H](CSc1ccc(Br)cc1)CN1CC[C@H](NC(=O)OCc2ccccc2)CCC1=O | -24% | ? | -4 | -9% | 11µM* | -39%

Source: PubChem BioAssay (National Center for Advancing Translational Sciences (NCATS))
